Columns and labels:
Test in all cases: PBM binding z-score (relative to random genomic background probes); higher = stronger binding; sequences stand for … in GC…GCGATTGACAGCGTAGAATGAAGG
[1] = test system: RARb homodimer (NR concentration 270 nM)
Outline: (§1)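 Antibodies against each partner of ligand-free nuclear receptor dimers (one per run) detected binding on custom Agilent 4×180K protein-binding microarrays after 1 h incubation. The double-stranded probes had 34-nt variable regions carrying direct-repeat seeds, single-nucleotide variants, half-site ablations and random human genomic background sequences. Binding z-scores, from regression-normalized fluorescence, use the random background probes as reference.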

[2] = test system: RARg:RXRa (NR concentration 270 nM, RXRa partner concentration 90 nM)
Outline: as §1

[3] = test system: RARg homodimer (NR concentration 270 nM)
Outline: as §1

[4] = test system: RXRa DBDmut IVT, anti-RXR (DBD mutation: RXRa K156A/R161A, NR concentration 90 nM)
Outline: as §1

[5] = test system: RXRa homodimer (NR concentration 180 nM)
Outline: as §1

[6] = test system: THRa:RXRa (NR concentration 90 nM, RXRa partner concentration 90 nM)
Outline: as §1

[7] = test system: THRa homodimer (NR concentration 90 nM)
Outline: as §1

[8] = test system: VDR homodimer (NR concentration 270 nM)
Outline: as §1

Row | Sequence | PBM binding z-score [1] | PBM binding z-score [2] | PBM binding z-score [3] | PBM binding z-score [4] | PBM binding z-score [5] | PBM binding z-score [6] | PBM binding z-score [7] | PBM binding z-score [8]
1 | GCGACTGAGGCAAAGCAGGTTACCATAAGGTTGG | 0.0198 | 0.00383 | -0.272 | -0.374 | 0.123 | 1.54 | -0.231 | -0.64
2 | ATCTCTAGGTAAGACTCTGTTCAGTGAAGAACGC | 0.515 | -0.0818 | 0.134 | 0.365 | 0.0121 | 0.57 | 0.576 | -0.00157
3 | GGAACGAGGGCATTCGAGTTGATACCATGGCGAT | 0.873 | 1.26 | 1.46 | 3.31 | 0.823 | 3.34 | -0.337 | 3.45
4 | CAAACTTGGTCACAGAGGTCAAAGTCCGTGCGTA | 4.73 | 5.89 | 5.25 | 2.34 | 6.56 | 3.98 | 1.36 | 4.8
5 | TGGCCTAGGTCAGATCGGGCCAGTATACGCTATA | 1.79 | 2.62 | 4.12 | -0.787 | 1.19 | 3.53 | -0.553 | -0.622
6 | TCTGTTAGTTGATTAGGGCAACCGAAACAGCGGA | 0.861 | 0.9 | 0.978 | 0.605 | 0.318 | 0.839 | 0.442 | 0.324
7 | TCTGGTAGGTCAACGATGGTCAGCTAATCTGCTA | 3.75 | 4.31 | 4.78 | 1.26 | 3.49 | 2.98 | 0.7 | 0.622
8 | ACTATTAGTTGAGACGAGGGCAACGGATAGGTTG | 0.993 | 0.638 | 0.908 | 0.374 | 0.585 | 2.53 | 0.137 | 0.875
9 | TGGAGTAGGTTAGTCGGGGCATTCAGCCAACATA | 1.41 | 0.219 | 0.355 | -0.608 | 0.023 | 1.48 | 0.985 | 1.24
10 | CCTACTGGGCCATGGTCATTGATCAGTCAAAGCA | 0.781 | 0.494 | 0.374 | -1.27 | -0.0481 | 0.0106 | -0.543 | -0.137
11 | CAAGCTAGGTCAAGGTCAAAGTCGGTTTGTGCCA | 4.92 | 6.04 | 6.71 | 2.89 | 5.73 | 4.39 | 3.51 | 4.44
12 | CCGACTGGGGCAGAAAGTTTACCATACCATCCGG | 0.899 | -0.0805 | 0.478 | -0.44 | -0.178 | -0.72 | -0.708 | 0.157
13 | TCTTGTAGATCAACAGGAGGTGAAGAAAGATCGA | 0.000947 | 0.381 | 0.0903 | 0.184 | 0.315 | 0.726 | -0.344 | -0.884
14 | CGTCCAAGGTCAAGGTCAGTGAGAGAGACTCGAA | 5.4 | 6.7 | 7.4 | 3.75 | 6.25 | 4.31 | 3.35 | 3.5
15 | TTACCAAGGTGAGCTGAGGTCGTTGGTCCAACTC | 1.6 | 1.2 | 0.604 | -0.219 | 1.34 | 4.45 | 2.2 | 2.56
16 | TCATATAGGTAAACAGGTGATAGTCCGTAAGTTA | 0.338 | 0.509 | 0.323 | 1.35 | 0.949 | 0.375 | 0.179 | 0.482
17 | TCTATTCGTTGAAGGGCAACCGACGAGTCCGTTT | 1.39 | 0.744 | 0.769 | 1.49 | 0.993 | 0.507 | 0.017 | 1.27
18 | CCTACTGGGCCATAGGTCATTGATTCCAATGCTC | 2.63 | 2.89 | 1.95 | 0.122 | 2.63 | 1.61 | 0.173 | 0.271
19 | CAGCCTAGGTCAGGGCCAGTAGAGGAGGAACGTT | 2.31 | 2.91 | 3.9 | -0.543 | 1.35 | 1.88 | 0.411 | 0.169
20 | CCTTTCGGGTCACTGACAGGTTATAGCATTTGGA | 3.44 | 5.76 | 4.91 | 2.55 | 5.16 | 4.17 | 2.95 | 1.19
21 | AGAACTAGGGCACGCTGAGTTGATAGCAGAGTAG | 0.535 | 0.967 | 1.49 | -0.125 | 0.504 | 0.309 | -0.568 | 0.21
22 | CGAACTAGGTCATCCAGGACAGGGAATACATTGA | 2.82 | 3.79 | 4.29 | 2.17 | 2.65 | 3.52 | 1.93 | 1.73
23 | CTCGACAGGTCGGTTGAGGTGAGTATACGGATAA | 0.715 | 0.769 | 0.825 | -0.127 | 0.289 | 4.41 | 1.11 | 0.012
24 | CCTAGCAGGCCAATCTGGGTAACTCAAGGCTTGA | -0.251 | -0.429 | -0.124 | 0.0487 | -0.515 | 1.86 | -0.653 | -0.997
25 | TCTGCTAGGTCAATTGGTCAGCTAACGAGCTGCC | 2.93 | 3.91 | 4.34 | 1.21 | 2.09 | 2.3 | -0.00918 | -0.473
26 | CCGACTGGGGCAGAAAGGTTACCAAACCATCCGG | 2.23 | 1.52 | 1.35 | -0.609 | 1.66 | 0.905 | -0.598 | -0.377
27 | ACAGACAGGTGATGGAGGTAACTCAGGCTATCAT | 0.431 | 0.0912 | 0.339 | -0.505 | 0.156 | 1.05 | 0.503 | -0.164
28 | TCGAGTAGGTTAACAATGGGGCATTCAGCTTTCT | 0.737 | 1.49 | 0.51 | 0.509 | 0.809 | 0.284 | -0.587 | -0.182
29 | ATCGAAGGGTCGTGAGGTGAGTATACAGAAAGGC | 2.09 | 3.05 | 2.55 | 0.87 | 3.4 | 2.84 | 1.51 | 0.783

Source: the supplement of paper PMC6555819
